# Measurements: PubChem BioAssay (NCATS)
# Results filed as inconclusive are left out. A number with no mark means an inactive call. Calls follow the shape of the dose curve; as a rule, active = well fitted inhibition curve with a large enough effect; inconclusive = small, poorly fitted or top-dose-only effect; inactive = flat fitted curve, though single readings scatter.
# Target: Calcium and integrin-binding protein 1 (Homo sapiens) (UniProt Q99828)
# Assay: Primary qHTS for Identification of Calcium Integrin Binding Protein 1 (CIB1) Competitor (AID 1508620);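 also: GST tagged CIB1 binding a fluorescein labelled alphaIIb integrin peptide tracer; top concentration of the series differs between compounds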
# Conditions: CIB1-GST / FITC-alphaIIb peptide fluorescence polarization; series mostly up to 114 µM; activity change, negative = inhibition: at the top concentration
# How it was run: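 CIB1-GST (1 uM final) and compound incubated 15 min at room temperature before adding FITC-alphaIIb peptide tracer (100 nM final). Competition for binding read by fluorescence polarization (ex 480, em 540) after another 15 min at room temperature.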
# % is scaled to controls: 0 for no effect and ±100 for the full control effect.
# Calcium and integrin-binding protein 1 (Homo sapiens), sequence (Q99828 whole entry, looked up): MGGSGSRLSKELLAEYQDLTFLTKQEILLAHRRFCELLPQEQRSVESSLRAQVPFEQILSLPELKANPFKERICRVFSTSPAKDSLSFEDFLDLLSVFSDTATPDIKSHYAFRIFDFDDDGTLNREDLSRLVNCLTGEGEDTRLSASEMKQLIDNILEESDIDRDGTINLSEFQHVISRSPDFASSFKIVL
row,Structure (SMILES),"activity change, negative = inhibition"
1,CC(C)[C@H](NC(=O)c1nn(Cc2ccc(F)cc2)c2ccccc12)C(N)=O,-0.279%
2,COC1CCCC(C)OC(=O)Cc2cc(O)cc(O)c2C(=O)C1 (stereo not drawn),4.88% [at 57.7 µM]
3,CN1CCCCC1Cn1cc(C(=O)c2cc([N+](=O)[O-])ccc2I)c2ccccc21 (stereo not drawn),-4.1%
4,COc1cc(C(=O)N2CC[C@@H](O)[C@@H](N)C2)cc2nc(-c3cc4ccccc4n3CC3CC3)n(C)c12,0.184% [at 57.7 µM]
5,C=C1C(=O)CC2OC2(C)CC2OC(=O)C(=C)C2C(O)C1OC(=O)/C(C)=C\C (stereo not drawn),-16.7% [at 57.7 µM]
6,CC12CCC3C(C1)c1c(cc(O)c(C(=O)c4ccccc4)c1OC3(C)C)O2 (stereo not drawn),1.52% [at 57.7 µM]
7,CN1C(=O)[C@@H](Cc2c[nH]c3ccccc23)N=C(c2ccccc2F)c2ccccc21,2.6%
8,C#C[C@]1(O)CC[C@H]2[C@@H]3CC[C@H]4Cc5nc6nc7ccccc7n6cc5C[C@]4(C)[C@H]3CC[C@@]21C,-0.514%
9,CC(C)[C@H]1OC(=O)[C@H](Cc2ccccc2)N(C)C(=O)[C@@H](C(C)C)OC(=O)[C@H](Cc2ccccc2)N(C)C(=O)[C@@H](C(C)C)OC(=O)[C@H](Cc2ccccc2)N(C)C1=O,-9.02% [at 30.2 µM]
10,COc1cc(O)c2c(c1)CCC[C@@H](O)[C@H](O)C(=O)/C=C\C[C@H](C)OC2=O,-10.7% [at 57.7 µM]
11,CCCCCCC1C(=O)O[C@H](C)[C@H](NC(=O)c2cccc(NC=O)c2O)C(=O)O[C@@H](C)[C@@H]1OC(=O)CC(C)C (stereo partly drawn),-1.19%
12,C[C@@H]1O[C@@H](OC2CCC3(C=O)C(CCC4C3CCC3(C)C(C5=CC(=O)OC5)C(O)CC43O)C2)[C@H](O)[C@H](O)[C@H]1O[C@@H]1O[C@H](CO)[C@@H](O)[C@H](O)[C@H]1O (stereo partly drawn),2.94% [at 30.2 µM]
13,C=C(C)C(=O)O[C@H]1[C@@H]2[C@H](C)C(=O)O[C@@H]2C[C@@H](C)[C@@H]2C=CC(=O)[C@]21C,-5.8% [at 57.7 µM]
14,CCN1C[C@]2(COC)CC[C@H](O)[C@@]34C5C[C@@H]6[C@@H](OC)C[C@@](OC(C)=O)(C5[C@@H]6OC(C)=O)[C@H]([C@H](OC)C23)[C@@H]14 (stereo partly drawn),0.864% [at 57.7 µM]
15,CN1C(=O)N(c2ccc(C#N)c(C(F)(F)F)c2)C(=O)[C@@]1(CO)c1ccccc1,-3.53%
16,CC(=O)O[C@H]1C[C@]2(O)[C@@H]3CC[C@@H]4C[C@@H](O)CC[C@]4(C)[C@H]3CC[C@]2(C)[C@H]1c1ccc(=O)oc1,-2.9%
17,CCCCCn1cc(C(=O)Oc2cccc3cccnc23)c2ccccc21,3.2%

row,Structure (SMILES),"activity change, negative = inhibition"
1,CN=C(NS(=O)(=O)c1ccc(Cl)cc1)N1C[C@H](c2ccccc2)C(c2ccc(Cl)cc2)=N1,4.85%
2,COC1CC(O[C@H]2CC[C@@]3(C)C(CCC4C3CC[C@]3(C)C(C5=CC(=O)OC5)CCC43O)C2)OC(C)C1OC1OC(COC2OC(CO)C(O)C(O)C2O)C(O)C(O)C1O (stereo partly drawn),1.19% [at 30.2 µM]
3,C=C(C)[C@@]12O[C@@H]1[C@@]1(C)C(=CC2=O)CC[C@@H](OC(C)=O)[C@@H]1C,0.703%
4,CN1Cc2c(ccc3c2OCO3)[C@@H]2[C@H]1c1cc3c(cc1C[C@@H]2O)OCO3,4.64% [at 57.7 µM]
5,CN(Cc1cccc(-c2ccncc2)c1)C(=O)Oc1ccc(-c2ccc(C(N)=O)cc2)cc1,0.809%
6,CC1=CC2OC3CC(O)[C@](C)([C@@]2(C)C(O)C1=O)[C@]31CO1 (stereo partly drawn),-4.26%
7,CC[C@H](O)[C@@H](C)[C@H]1O[C@@H]1C[C@H](C)/C=C/C=C(\C)[C@H]1OC(=O)C[C@H](O)CC[C@@](C)(O)[C@@H](OC(C)=O)/C=C/[C@@H]1C,-2.31%
8,CN(C(=O)C(c1ccccc1)c1ccccc1)[C@H](CN1CC[C@H](O)C1)c1ccccc1,7.42%
9,COC(=O)C12C(=O)C(C)(O)C(=O)C1(C)C(C)=CC1C34CCC(OC3=O)C(C)(C)C4CCC12C (stereo not drawn),2.07% [at 57.7 µM]
10,CCOc1ccc(Oc2ccc(OCc3cc(F)ccc3F)cc2)c(N)c1,4.78%
11,Cc1ccc2c(c1)[C@H]1CN(C)CC[C@H]1N2C(=O)CSc1nnnn1-c1ccc(Cl)cc1,-3.75%
12,Fc1cc(F)c2c(c1)C1C=CCC1C(c1cccnc1)N2 (stereo not drawn),-4.14%
13,CCCN(CCC)[C@@H]1CCc2ccc3[nH]c(C#N)cc3c2C1,0.827%
14,C[C@]12CC[C@H](O)C[C@@H]1CC[C@@H]1[C@@H]2CC[C@]2(C)[C@@H](C3=CC(=O)OC3)CC[C@]12O,1.16% [at 57.7 µM]
15,CC1=CC(=O)[C@@H](O)[C@@]2(C)C1C[C@H]1OC(=O)[C@H](O)[C@@]3(O)[C@@H](C)[C@@H](O)[C@H](O)C2[C@@]13C (stereo partly drawn),8.85% [at 57.7 µM]
16,c1ccc([C@@H]2C[C@H]2NC2CCNCC2)cc1,1.58%
